Data on 34 molecules can be found in PubChem BioAssay AID743060 (The Scripps Research Institute Molecular Screening Center, 2013).

As usually defined, the inhibition is the relative decrease from the control value, in per cent.

This assay can be described thus: inhibitors of T. brucei MetRS aminoacylation, late-stage follow-up, biochemical, radioactivity, round 1 (AID 743060). The conditions noted are these: purified enzyme, radiolabel aminoacylation, scintillation, 2 h; at 1 µM; stronger effect = higher value.
`Cc1ccc(C(=O)NCCc2nc3ccccc3[nH]2)cc1C`: the inhibition is -10.8%.
On to `Cc1ccc(C(=O)NCCc2nc3ccccc3[nH]2)cc1[N+](=O)[O-]`, for which the inhibition was found to be 35.7%.
In the case of `O=C(NCc1nc2ccccc2[nH]1)C1=C[C@@H](C2CC2)C[C@@H](OCc2ccc(CO)cc2)O1` it was 52.8%.
In the case of `COc1ccccc1NS(=O)(=O)c1cccc(NC(=O)Nc2ccccc2)c1`, the inhibition came out at 57%.
In the case of `O=C(NCc1nc2ccccc2[nH]1)C1=C[C@@H](c2ccc(Br)cc2)C[C@@H](OCCCCO)O1` it was 84.2%; in that of `CC(=O)c1ccc(N2CCN(C(=O)CCCn3c(=O)[nH]c4ccc(Br)cc4c3=O)CC2)cc1`, 68.1%; in that of `CCN(CC)C(=O)C(=O)c1cn(CC(=O)Nc2cccc(C(F)(F)F)c2)c2ccccc12`, 95.4%.
In the case of `O=C(Cn1cc(C(=O)c2ccco2)c2ccccc21)Nc1cccc(C(F)(F)F)c1` it was 45.2%.
In the case of `O=C(Cn1cc(C(=O)C(=O)N2CCOCC2)c2ccccc21)NCC1CCCO1` (centres undefined) it was -3.8%; in that of `Cc1cccc2[nH]c(CCN(C)C(=O)c3cccc(C4CCNC4)c3)nc12` (centres undefined), -7.8%.
Turning to `O=C(NNC(=O)c1cc(-c2ccc(Cl)c(Cl)c2)nc2ccccc12)Nc1ccccc1`, the inhibition turned out to be 59.7%.
In the case of `O=C(N/C(=C\c1cccnc1)c1nc2ccccc2[nH]1)c1cccc(Br)c1` it was 14.4%.
In the case of `O=C(CSC1CC(=O)N(c2cccc(Cl)c2)C1=O)Nc1ccc(Br)cc1` (centres undefined) it was 23.7%.
`COc1ccccc1NC(=O)Cn1cc(C(=O)C(=O)N2CCOCC2)c2ccccc21`: the inhibition was -14.4%.
In the case of `CN(CC(=O)Nc1ccc(Cl)cc1)C(=O)c1ccc(-n2cncn2)c([N+](=O)[O-])c1`, the inhibition stood at 38%.
For the molecule `O=C(NCc1nc2ccccc2[nH]1)C1=C[C@H](c2csc3ccccc23)C[C@H](OCCCCO)O1`, the inhibition worked out at 71.1%.
In the case of `CC(C)OCCCN1CC(=O)N2C(c3cccc([N+](=O)[O-])c3)c3[nH]c4ccccc4c3C[C@H]2C1=O` (some centres undefined) it was 50%.
In the case of `CCCCn1c(CCNC(=O)c2ccc(F)cc2)nc2ccccc21` it was 4.87%; in that of `COc1ccccc1-n1c(SCC(=O)Nc2ccc(Cl)cc2)nc(O)c(Cc2ccccc2)c1=O`, 2.04%.
In the case of `Cc1ccc(CNC(=O)CSc2nnc3c(n2)[nH]c2ccc(C)cc23)cc1` it was 76.3%.
Consider `CCN(CCc1nc2ccc(C)cc2[nH]1)C(=O)c1ccc2ncccc2c1`, for which the inhibition is -4.55%.
As to `Oc1c(Cl)cc(Cl)cc1CNc1nc2ccccc2[nH]1`, the inhibition was determined as 88.3%.
In the case of `COc1ccc(CCN(C(=O)c2cccc(F)c2)C2CC(=O)N(c3ccc(Br)cc3)C2=O)cc1` (centres undefined) it was -5.29%; in that of `CCO[C@H]1OC(C(=O)NCc2nc3ccccc3[nH]2)=C[C@@H](c2ccc(Br)cc2)[C@@H]1CCCO`, 0.88%.
On to `CC(=O)c1cn(CC(=O)Nc2cccc(C(F)(F)F)c2)c2ccccc12`, for which the inhibition stood at 20.1%.
In the case of `O=C(NCCc1nc2ccccc2[nH]1)c1ccc(Cl)cc1Cl` it was 61.9%; in that of `O=C1CC(NCCc2ccccc2)C(=O)N1c1ccc(Br)cc1` (centres undefined), -6.51%.
Take `COc1ccc(OCC(O)CNC(=O)Nc2ccc(Cl)cc2)cc1` (centres undefined): the inhibition was found to be 28.9%.
For `Cc1[nH]c2ccc(Br)cc2c(=O)c1CN1CCCCCC1`, the inhibition was determined as 19.4%.
As to `COCCc1nc2ccc(C(=O)NCCc3nc4ccc(OC)cc4[nH]3)cc2o1`, the inhibition is -1.44%.
In the case of `Cc1cc2cc(C(=O)N3CCCC(c4nc5ccccc5[nH]4)C3)ccc2o1` (centres undefined) it was 20.3%; in that of `CC(C)c1nc2ccc(C(=O)N(C)CCc3nc4ccc(F)cc4[nH]3)cc2o1`, -1.99%.
Consider `O=C(NNC(=O)c1ccc(-n2cncn2)c([N+](=O)[O-])c1)c1ccc(Cl)cc1`, for which the inhibition was 7.36%.
As for `O=C(NCCc1nc2ccccc2[nH]1)c1ccc(Cl)c(Cl)c1`, the inhibition amounted to 74.6%.
